Measured values taken from PubChem BioAssay AID1720 (National Center for Advancing Translational Sciences (NCATS), 2009).
Some of the results follow. Inconclusive results are not listed. Values without a mark were called inactive. Activity calls are given as the source filed them. Cut-off read from the data, not from the text of the source: active = inhibition above about 40%; inconclusive = no clear call, values can overlap the other calls; inactive = below about 18%.

Molecular target: Microtubule-associated protein tau (Homo sapiens) (UniProt P10636)
Sequence (P10636 561-689 P618L limits assumed): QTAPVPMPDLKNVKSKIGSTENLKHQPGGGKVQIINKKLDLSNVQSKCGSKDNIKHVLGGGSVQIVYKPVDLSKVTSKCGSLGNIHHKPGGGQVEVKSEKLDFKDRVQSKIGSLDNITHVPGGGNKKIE
Assay: Sedimentation Assay for Inhibitors of Tau Fibrillization
Conditions: recombinant tau K18 P301L (four-repeat tau fragment), sedimentation SDS-PAGE densitometry; at 100 µM; hits give high values
Source text: NIH Molecular Libraries Probe Production Network [MLPCN] NIH Chemical Genomics Center [NCGC] MLPCN Grant: X01 MH083262-01 Assay Provider: Carlo Ballatore, University of Pennsylvania NCGC Assay Overview: The microtubule-associated protein tau is an abundant protein in the axons of neurons that stabilizes microtubules. With its ability to modulate microtubule dynamics, tau contributes directly or indirectly, to key structural and regulatory cellular functions. Particularly important is the influence tau exerts on axonal transport, which allows signaling molecules, trophic factors and other essential cellular constituents to travel along the axons. […] The ability of compounds to block tau fibrillization was assessed using a sedimentation assay. Unlike tau monomers, tau fibrils readily sediment upon centrifugation. Samples from the tau ThT confirmation assay treated with 100 uM compound (AID 1558) were centrifuged and the amount of tau present in the supernatant and pellet was determined. […]
NCGC Assay Protocol Summary: Human K18 P301L tau (15 uM) in assay buffer (20 uM heparin, 12.5 uM Thioflavine T, 100 mM sodium acetate pH 7) was centrifuged at 186,000 x g for 30 min and the supernatant removed from the pellet. Pellets were resuspended in a volume equal to the supernatant and equal amounts of supernatants and pellet were analyzed by SDS-PAGE using a 12.5% acrylamide gel. […]

Row | SMILES | inhibition
1 | CC(=O)Nc1sc(C)c2cnn(-c3ccccc3)c(=O)c12 | 5%
2 | CCN(CC)c1ccc2oc(=O)c(C)nc2c1 | 59% (active)
